# Data published in PubChem BioAssay (NCI).
# Compounds without any hit were thinned out: in the full panel of roughly 79,000, 15% have a hit. A number with no mark means an inactive call. Calls of active or inactive are those of the source. Cut-off read from the data, not from the text of the source: active = growth inhibition above about 70%; inactive = the rest.
# Legend:
# [1] = NCI Yeast Anticancer Drug Screen. Data for the rad50 strain (AID 155);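 note: 0% = growth of vehicle-only cultures of the same strain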; details: S. cerevisiae rad50 strain growth inhibition, active compounds read high
# Procedure, shortened: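 Cells are treated with compound, grown, and their growth is then scored against vehicle-only cultures of the same repair-deficient yeast strain.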
# [2] = NCI Yeast Anticancer Drug Screen. Data for the mec2-1 strain (AID 157); details: S. cerevisiae mec2-1 strain, active compounds read high
# Procedure, shortened: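 Cells of the genetically defined mec2-1 yeast strain are incubated with test compound. Inhibition of growth is calculated against vehicle-treated controls.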
# [3] = NCI Yeast Anticancer Drug Screen. Data for the sgs1 mgt1 strain (AID 161);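 note: 0% = growth of cultures given vehicle only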; details: S. cerevisiae sgs1 mgt1 strain, active compounds read high
# Procedure, shortened: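 Read-out: growth inhibition vs vehicle controls. Cells: mutant yeast strain deficient in DNA damage repair.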
# [4] = NCI Yeast Anticancer Drug Screen. Data for the cln2 rad14 strain (AID 165);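 note: 0% = growth equal to vehicle treated cultures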; details: S. cerevisiae cln2 rad14 strain, active compounds read high
# Procedure, shortened: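 The screen exposed genetically defined yeast (cln2 rad14) to test compounds and scored growth inhibition relative to vehicle-treated controls.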
# [5] = NCI Yeast Anticancer Drug Screen. Data for the bub3 strain (AID 167); details: S. cerevisiae bub3 mutant strain, active compounds read high
# Procedure, shortened: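 Part of a panel of yeast mutants defective in DNA damage repair or cell cycle regulation. Each strain is grown with compound, and inhibition is calculated relative to solvent-treated cultures.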
# [6] = NCI Yeast Anticancer Drug Screen. Data for the mlh1 rad18 strain (AID 175); details: S. cerevisiae mlh1 rad18 strain growth inhibition, active compounds read high
# Procedure, shortened: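 Compound-treated yeast growth, normalised to vehicle controls. Strain bears defined DNA repair mutations.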
# [7] = at 5.0 µM (retest, dose inferred, filed as 0.5)
# [8] = at 50.0 µM (retest, dose inferred, filed as 5.0)
Compound,"growth inhibition [1, 7]","growth inhibition [1, 8]",growth inhibition ([1]; at 50.0 µM),"growth inhibition [2, 7]","growth inhibition [2, 8]",growth inhibition ([2]; at 50.0 µM),"growth inhibition [3, 7]","growth inhibition [3, 8]",growth inhibition ([3]; at 50.0 µM),"growth inhibition [4, 7]","growth inhibition [4, 8]",growth inhibition ([4]; at 50.0 µM),"growth inhibition [5, 7]","growth inhibition [5, 8]",growth inhibition ([5]; at 50.0 µM),"growth inhibition [6, 7]","growth inhibition [6, 8]",growth inhibition ([6]; at 50.0 µM)
C=C1C(=O)O[C@H]2[C@H](OC(C)=O)[C@@H](C)CCC/C(C)=C/CC[C@@]3(C)O[C@@H]3C[C@@H]12,14%,99% (active),91.9% (active),17%,99% (active),94.2% (active),20%,98% (active),92.8% (active),3%,95% (active),91.1% (active),3%,98% (active),93% (active),22%,99% (active),92.3% (active)
Nc1nc(N)c2c(ccc3c2ccn3Cc2cccc([N+](=O)[O-])c2)n1,39%,60%,19.9%,70% (active),90% (active),0.75%,56%,67%,54.4%,38%,53%,57.5%,43%,51%,83.5% (active),29%,46%,14.6%
CCOC(=O)c1c(-c2ccccc2)csc1NC(=O)CBr,22%,98% (active),99.1% (active),11%,99% (active),98.3% (active),30%,99% (active),52.5%,3%,98% (active),91.8% (active),7%,97% (active),94.2% (active),49%,98% (active),99.2% (active)
CCc1ccc(-c2ccccc2)cc1,1%,1%,9.45%,-1%,6%,-2.95%,-1%,-2%,-3.9%,-7%,6%,76.9% (active),9%,10%,9.05%,0%,4%,8.75%
O=CNNC(=O)Nc1ccc(Cl)cc1,19%,25%,-1.5%,10%,14%,-3.75%,20%,11%,-8.8%,32%,19%,22.1%,4%,0%,14.6%,20%,21%,7.2%
CCCCCCCN=C(N)c1ccc(C(=O)OCc2ccccc2)cc1,1%,86% (active),99.5% (active),-12%,76% (active),99.8% (active),5%,95% (active),99.8% (active),-2%,80% (active),99.4% (active),0%,77% (active),99.4% (active),6%,94% (active),99.7% (active)
CCOC1(OCC)Oc2c(Cl)c(Cl)c(Cl)c(Cl)c2OC1(OCC)OCC,11%,97% (active),98.3% (active),13%,98% (active),98.9% (active),12%,96% (active),98.5% (active),16%,97% (active),97.4% (active),13%,97% (active),98% (active),14%,96% (active),98.7% (active)
C=C(c1ccccc1)[N+](=O)[O-],94% (active),99% (active),99.2% (active),63%,99% (active),99.4% (active),59%,99% (active),99.6% (active),37%,99% (active),99.1% (active),67%,99% (active),99.3% (active),67%,100% (active),99.2% (active)
CN(C)CC1Cc2ccsc2C1=O (stereo not given),0%,85% (active),99% (active),5%,75% (active),99.5% (active),3%,54%,99.4% (active),1%,76% (active),99.5% (active),0%,88% (active),99.3% (active),0%,93% (active),99.2% (active)
O=C(/C=C/C=C/c1ccccc1)c1ccco1,-7%,-16%,83% (active),14%,5%,90.3% (active),-10%,28%,91.7% (active),4%,28%,50.4%,-6%,57%,91.9% (active),-19%,44%,76% (active)
CCCCC(CC(=O)O)c1ccc(Cl)cc1 (stereo not given),-146%,-7%,57.5%,-43%,17%,60.7%,-58%,5%,40.6%,-63%,37%,70% (active),-61%,28%,54.6%,-133%,13%,66%
O=C(Nc1c(Cl)cccc1Cl)OCCOc1ccc(Cl)cc1Cl,44%,73% (active),88.5% (active),36%,57%,90.8% (active),47%,58%,91.2% (active),34%,61%,88.2% (active),38%,71% (active),90.7% (active),55%,80% (active),90% (active)
COc1c2occc2c(OC)c2c(C)c(C(=O)OCCN3CCOCC3)oc12,-1%,31%,64%,-3%,5%,50.3%,-4%,43%,28.1%,-4%,2%,19.4%,1%,56%,58.1%,-5%,54%,66.2%
CCc1nc(N)nc(N)c1-c1ccc(NCCN)c([N+](=O)[O-])c1,-20%,-26%,98.7% (active),-3%,5%,98.7% (active),-28%,-22%,98.8% (active),-7%,-34%,98.5% (active),2%,-28%,98% (active),-31%,-40%,98.9% (active)
O=C(C(Oc1ccc(Cl)cc1)Oc1ccc(Cl)cc1)N(O)c1ccccc1OCc1ccccc1,14%,49%,66.8%,3%,39%,63%,18%,45%,69.5%,-13%,49%,53.6%,6%,57%,47.9%,11%,45%,71.5% (active)
O=C(NNc1ccc(F)cc1)C12CC3CC(CC(C3)C1)C2,9%,90% (active),98.4% (active),3%,68%,17.8%,4%,98% (active),53.2%,4%,57%,27.1%,-3%,97% (active),98.3% (active),2%,98% (active),27.1%
C/C=C(/CN/C(=C\[N+](=O)[O-])c1ccccc1)c1ccccc1,0%,87% (active),96.5% (active),-4%,86% (active),95% (active),0%,79% (active),94.3% (active),-1%,37%,75.2% (active),8%,74% (active),92.7% (active),-8%,84% (active),95.5% (active)
CC(C)(c1ccccc1)c1ccc2[nH]c(C(C)(C)c3ccccc3)c(CC(=O)O)c2c1,2%,93% (active),93.7% (active),10%,80% (active),69.5%,10%,96% (active),85.7% (active),0%,95% (active),96% (active),-3%,96% (active),94.8% (active),17%,96% (active),96% (active)
CC(C)C(C)OC(=O)Nc1cccc(O)c1 (stereo not given),-142%,-141%,35.3%,-48%,-53%,3.15%,-66%,-48%,18.1%,-50%,-54%,46.5%,-67%,-74%,2.3%,-144%,-102%,18.4%
COc1ccccc1NC(=O)CC(=O)N1N=C(C)C(N=Nc2ccc(C(=O)O)cc2)C1=O (stereo not given),2%,-1%,0%,0%,-2%,-4%,-4%,-20%,2.65%,-2%,7%,27.9%,1%,16%,-1.05%,1%,1%,2.3%
